From the supplement of paper PMC10338343
± gives the standard deviation.

tested on: EfPiwi piRISC loaded with L1MC piRNA (26 nt); assay: pre-steady-state target cleavage rate (min^-1); auxiliary factor: 500 nM Ephydatia muelleri Gtsf1; guide: L1MC piRNA 5'p-UAACUAAAUACUAUGCAAGCUGUAGG; MIWI and MILI are mouse PIWI proteins and EfPiwi is from a freshwater sponge; tags in brackets are library labels; higher = faster piRNA-guided slicing of the target
Outline: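 Active affinity-purified piRISC carrying one synthetic guide (1 nM) was mixed with a transcribed, DNA-blocked target RNA library […] in HEPES–potassium acetate buffer at 33 °C for 0–8 or 0–960 min, with or without 500 nM GTSF1 partner protein. Uncleaved targets were then sequenced and normalised to depth and to weakly complementary targets. Three trials were pooled, and k3 was capped at 0.0001 min^-1. A burst-and-steady-state fit was applied to obtain the pre-steady-state cleavage rate.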

Q: With UCCUGGAUGUCGAACGACAGUAUUUAGUUA as the sequence, how does the “pre-steady-state target cleavage rate” value read?
A: < 0.0001

Q: How did the “pre-steady-state target cleavage rate” value turn out when UCCUGGAUCAGGCUUGCAUAGUAUUUAGUUA was run?
A: 0.0132 ± 0.0034

Q: With UCCUCCUACAGCUUGGAUAGUAUUUAGUUA as the sequence, how does the “pre-steady-state target cleavage rate” value read?
A: 0.057 ± 0.012

Q: Which “pre-steady-state target cleavage rate” value does the source give for “UCCUGCUACAGCUUGCAUAGUAUUUAGUUA [g2:g25:cont:t1A]” here?
A: 0.0357 ± 0.011

Q: With UCCUGCUACAGCUUGCAUAGUAUUAUGUAA as the sequence, how does the “pre-steady-state target cleavage rate” value read?
A: 0.00194 ± 0.0019

Q: With UCCUGCUACAGGUUGCAUUGUAUUUAGUUA as the sequence, how does the “pre-steady-state target cleavage rate” value read?
A: 0.00597 ± 0.0023

Q: How did the “pre-steady-state target cleavage rate” value turn out when “UCCUCCUACAGCUUGCAUAGUAUUUAGUUU [g2:g26:cont:t1U]” was run?
A: 0.265 ± 0.062

Q: With UCCUGCUACAGCUUGCAAAGUAUUUUGUUA as the sequence, how does the “pre-steady-state target cleavage rate” value read?
A: 0.00625 ± 0.0028

Q: Which “pre-steady-state target cleavage rate” value does the source give for UCCUGCUACAGCUUGCAUGGUAUUUAGUUA here?
A: 0.0201 ± 0.0061

Q: Which “pre-steady-state target cleavage rate” value does the source give for UCCUCCUACAGCUUGGAUAGUAUUUUCAAA here?
A: 0.00297 ± 0.0022

Q: With UCCUGCUACAGCUUCCAUAGUAUAUAGUUA as the sequence, how does the “pre-steady-state target cleavage rate” value read?
A: 0.00251 ± 0.0024

Q: For UCCUGGAUGUCGAACGAUACUAUUUUGUUA, which “pre-steady-state target cleavage rate” value is on record?
A: < 0.0001

Q: With UCCUGGUACAGCUUCCAUAGUAUUUAGUUA as the sequence, how does the “pre-steady-state target cleavage rate” value read?
A: 0.00258 ± 0.0017

Q: For UCCUGGAACAGCUUGCUUAGUAUUUUGUUA, which “pre-steady-state target cleavage rate” value is on record?
A: 0.00494 ± 0.0028

Q: For UCCUGCUACAGCUUGCAUAGUAUUUAGCUA, which “pre-steady-state target cleavage rate” value is on record?
A: 0.00339 ± 0.0014

Q: UCCUGGAUGAGGUUGCAUAGUAUUUAGAAA was tested. Which “pre-steady-state target cleavage rate” value did it give?
A: 0.00315 ± 0.0029

Q: Which “pre-steady-state target cleavage rate” value does the source give for UCCUGGAUCAGCUUGCAUAGUAUUUGAGUUA here?
A: 0.00696 ± 0.0028

Q: How did the “pre-steady-state target cleavage rate” value turn out when UCCUGGAUGUCGAACCAAAGUAUUUAGUUA was run?
A: < 0.0001

Q: For UCCUGGAUGAGCUUGCGUAGUAUUUAGUUA, which “pre-steady-state target cleavage rate” value is on record?
A: 0.00425 ± 0.0038

Q: Which “pre-steady-state target cleavage rate” value does the source give for UCCUGGAACAGCUUGCAUAGUAUUCAGUUA here?
A: 0.00333 ± 0.0018

Q: Which “pre-steady-state target cleavage rate” value does the source give for UCCUGGAUGUGCUUGCAUACUAUUUAGAUA here?
A: 0.00202 ± 0.0015

Q: With UCCUGGAUGUCGAACCAUAGUCUUUAGUUA as the sequence, how does the “pre-steady-state target cleavage rate” value read?
A: < 0.0001

Q: Which “pre-steady-state target cleavage rate” value does the source give for UCCUGGAUGUCGAACCAUAGUAUUUCGUUA here?
A: < 0.0001

Q: UCCUGCUACUGGUUGCAUAGUAUUUAGUUA was tested. Which “pre-steady-state target cleavage rate” value did it give?
A: 0.0113 ± 0.0035

Q: Which “pre-steady-state target cleavage rate” value does the source give for UCCUGGAUGAGCUUGCAUAGUAUUUUCUAA here?
A: 0.00391 ± 0.0026

Q: With UCCUGGAUGUCGAACGUUAGAUUUAGUUA as the sequence, how does the “pre-steady-state target cleavage rate” value read?
A: < 0.0001

Q: With UCCUGGAUGUCGAACGUAUGUAUUUUGUUA as the sequence, how does the “pre-steady-state target cleavage rate” value read?
A: < 0.0001

Q: How did the “pre-steady-state target cleavage rate” value turn out when UCCUGGAUGUCGAACCAUUGAAUUUAGUUA was run?
A: < 0.0001

Q: How did the “pre-steady-state target cleavage rate” value turn out when UCCUCCUACAGCUUGCAUAGUAUUUAGUGUA was run?
A: 0.00735 ± 0.0033

Q: UCCUCCUACAGGAAGCAUAGUAUUUAGUAA was tested. Which “pre-steady-state target cleavage rate” value did it give?
A: 0.00397 ± 0.0031

Q: With UCCUGGAUGUGCUUGCAUAGUAUUUACUAA as the sequence, how does the “pre-steady-state target cleavage rate” value read?
A: 0.146 ± 0.073

Q: UCCUGGAUGUCGAACGUUAGUAAAAAGUUA was tested. Which “pre-steady-state target cleavage rate” value did it give?
A: < 0.0001

Q: For UCCUGGUACAGCUUGCUUAGUAUAUAGUUA, which “pre-steady-state target cleavage rate” value is on record?
A: 0.0737 ± 0.025

Q: Which “pre-steady-state target cleavage rate” value does the source give for UCCUGGAUGUCGAACGUUAGUAUUUAGUCA here?
A: < 0.0001

Q: For UCCUGCUACAGCUUGGAUAGUAUUUUCAAA, which “pre-steady-state target cleavage rate” value is on record?
A: 0.00307 ± 0.0018

Q: Which “pre-steady-state target cleavage rate” value does the source give for UCCUGGAUGUCGAACCAUAGUAUCUUAGUUA here?
A: < 0.0001

Q: How did the “pre-steady-state target cleavage rate” value turn out when UCCUGGAUGUCGAACGUAAGUAUUUGGUUA was run?
A: < 0.0001

Q: For UCCUGGUACCAGCUUGCAUAGUAUUUAGUUA, which “pre-steady-state target cleavage rate” value is on record?
A: 0.0109 ± 0.0044

Q: Which “pre-steady-state target cleavage rate” value does the source give for UCCUGGAUGUCGAUGCAAAGUAUUUUGUUA here?
A: < 0.0001

Q: How did the “pre-steady-state target cleavage rate” value turn out when UCCUGGAUCACCUUGGAUAGUAUUUAGUUA was run?
A: 0.00371 ± 0.0037
